The panel holds about 83,000 compounds, 20% with a hit somewhere; the sample as a whole holds those more often.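 Assay: single dose, 48 h. Readout: percent growth (0 = no net growth; negative = cell death). Active: <10.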 Calls of active or inactive are those of the source.
Columns and labels:
Experiment in all cases: NCI-60 one-dose screen, 48 h (100 = growth as untreated, 0 = no growth, -100 = all killed)
Details in all cases: 10 µM unless noted
DU-145 prostate = test system: DU-145 prostate
K-562 leukemia = test system: K-562 leukemia
MALME-3M melanoma = test system: MALME-3M melanoma
MDA-MB-231 breast = test system: MDA-MB-231 breast
SF-268 CNS = test system: SF-268 CNS
SF-295 CNS = test system: SF-295 CNS
SF-539 CNS = test system: SF-539 CNS
M14 melanoma = test system: M14 melanoma
HCT-15 colon = test system: HCT-15 colon
HT29 colon = test system: HT29 colon
SNB-75 CNS = test system: SNB-75 CNS
SNB-19 CNS = test system: SNB-19 CNS
U251 CNS = test system: U251 CNS
PC-3 prostate = test system: PC-3 prostate
SK-MEL-5 melanoma = test system: SK-MEL-5 melanoma
UACC-62 melanoma = test system: UACC-62 melanoma
LOX IMVI melanoma = test system: LOX IMVI melanoma
SK-MEL-28 melanoma = test system: SK-MEL-28 melanoma
UACC-257 melanoma = test system: UACC-257 melanoma
RXF 393 renal = test system: RXF 393 renal

Measured: growth

COc1cc(C2CC(=O)Nc3n[nH]c(-c4ccccc4)c32)cc(OC)c1OC (stereo not drawn)
inactive: DU-145 prostate 102% | K-562 leukemia 24.6% | MALME-3M melanoma 68.5% | MDA-MB-231 breast 63.9% | SF-268 CNS 90.7% | SF-295 CNS 75.5% | SF-539 CNS 81.2% | M14 melanoma 53.3% | HCT-15 colon 68.4% | HT29 colon 47.1% | SNB-75 CNS 47.7% | SNB-19 CNS 75.4% | U251 CNS 62.9% | PC-3 prostate 59.3% | SK-MEL-5 melanoma 68% | UACC-62 melanoma 38% | LOX IMVI melanoma 70.3% | SK-MEL-28 melanoma 66.5%

COc1ccc(/C=C2\COc3ccc(O)c(O)c3C2=O)c(OC)c1
inactive: DU-145 prostate 67.2% | K-562 leukemia 14% | MALME-3M melanoma 32.9% | MDA-MB-231 breast 56.6% | SF-268 CNS 54.8% | SF-295 CNS 95.6% | SF-539 CNS 49.5% | UACC-257 melanoma 54.4% | HCT-15 colon 16.8% | HT29 colon 73.6% | SNB-75 CNS 57.7% | SNB-19 CNS 76% | U251 CNS 44.4% | PC-3 prostate 49.6% | UACC-62 melanoma 47.8% | LOX IMVI melanoma 30.7% | SK-MEL-28 melanoma 76.4%

CSc1nc(N)c(CNC(C)c2ccccc2)c(=O)n1C (stereo not drawn)
inactive: DU-145 prostate 118% | K-562 leukemia 96.2% | MDA-MB-231 breast 114% | RXF 393 renal 98.9% | SF-268 CNS 106% | SF-295 CNS 117% | SF-539 CNS 94.9% | UACC-257 melanoma 90.2% | M14 melanoma 97.5% | HCT-15 colon 104% | HT29 colon 105% | SNB-75 CNS 93.4% | SNB-19 CNS 98.9% | U251 CNS 95% | PC-3 prostate 101% | SK-MEL-5 melanoma 113% | UACC-62 melanoma 98.8% | LOX IMVI melanoma 92.3% | SK-MEL-28 melanoma 109%

O=C1CSC(c2ccccc2Cl)N1c1nnc(Cn2cnnc2)o1 (stereo not drawn)
inactive: DU-145 prostate 104% | MALME-3M melanoma 28.9% | MDA-MB-231 breast 68.6% | SF-268 CNS 94.7% | SF-539 CNS 39.7% | M14 melanoma 20.4% | HCT-15 colon 27.6% | HT29 colon 22.2% | SNB-75 CNS 50.2% | SNB-19 CNS 64.5% | U251 CNS 32.7% | PC-3 prostate 71.2% | SK-MEL-5 melanoma 23.7% | UACC-62 melanoma 38.6% | LOX IMVI melanoma 62.5% | SK-MEL-28 melanoma 58.7%
active: K-562 leukemia 8.59% | SF-295 CNS -32.6%

Cn1ccnc1C(=O)/C=C/c1ccc(C(=O)Nc2ccc(S(F)(F)(F)(F)F)cc2)cc1
inactive: DU-145 prostate 15.6% | MALME-3M melanoma 59.6% | MDA-MB-231 breast 22.4% | SF-268 CNS 15.3% | SF-295 CNS 32.7% | UACC-257 melanoma 42.4% | HT29 colon 12% | SNB-75 CNS 12.2% | PC-3 prostate 17.4% | UACC-62 melanoma 53.5% | SK-MEL-28 melanoma 79.5%
active: K-562 leukemia 2.18% | SF-539 CNS -37.1% | HCT-15 colon 3.65% | U251 CNS -6.93% | LOX IMVI melanoma -79.5%

Cc1cn(C2CCCCC2)c(=O)[nH]c1=O
inactive: DU-145 prostate 163% | MALME-3M melanoma 120% | MDA-MB-231 breast 103% | RXF 393 renal 113% | SF-268 CNS 108% | SF-295 CNS 111% | SF-539 CNS 109% | UACC-257 melanoma 102% | M14 melanoma 106% | HCT-15 colon 99.2% | HT29 colon 96% | SNB-75 CNS 94.4% | SNB-19 CNS 114% | U251 CNS 108% | SK-MEL-5 melanoma 105% | UACC-62 melanoma 109% | LOX IMVI melanoma 111% | SK-MEL-28 melanoma 109%

N#Cc1cnn2c(-c3ccc(Cl)cc3)nc(NCCc3ccccc3)nc12
inactive: DU-145 prostate 99.5% | MALME-3M melanoma 111% | MDA-MB-231 breast 87.5% | RXF 393 renal 116% | SF-268 CNS 92.2% | SF-295 CNS 99.2% | SF-539 CNS 98% | UACC-257 melanoma 99.9% | M14 melanoma 95% | HCT-15 colon 103% | HT29 colon 80.7% | SNB-75 CNS 78.8% | SNB-19 CNS 100% | U251 CNS 97% | PC-3 prostate 73.7% | SK-MEL-5 melanoma 99.8% | UACC-62 melanoma 65.7% | LOX IMVI melanoma 84.9% | SK-MEL-28 melanoma 101%

COc1ccc(-c2nnc(SCC(=O)NC3=NN=C(c4ccccc4)CS3)o2)cc1
inactive: DU-145 prostate 102% | MALME-3M melanoma 105% | MDA-MB-231 breast 91.5% | RXF 393 renal 117% | SF-268 CNS 94.2% | SF-295 CNS 98% | SF-539 CNS 101% | UACC-257 melanoma 67.1% | M14 melanoma 95.5% | HCT-15 colon 106% | HT29 colon 96.1% | SNB-75 CNS 88.1% | SNB-19 CNS 90.8% | U251 CNS 87.2% | PC-3 prostate 86.8% | SK-MEL-5 melanoma 107% | UACC-62 melanoma 95.2% | LOX IMVI melanoma 101%

CCCCCCNC(=O)c1cc(NCc2cc(O)ccc2O)ccc1O
inactive: DU-145 prostate 92.6% | MALME-3M melanoma 67.4% | MDA-MB-231 breast 45.2% | RXF 393 renal 37.4% | SF-268 CNS 53.8% | SF-295 CNS 95.8% | SF-539 CNS 11.8% | UACC-257 melanoma 56.1% | HCT-15 colon 34.6% | HT29 colon 91% | SNB-75 CNS 45.7% | SNB-19 CNS 99.7% | U251 CNS 67.3% | PC-3 prostate 42.6% | SK-MEL-5 melanoma 90% | UACC-62 melanoma 56.3% | LOX IMVI melanoma 67.7% | SK-MEL-28 melanoma 101%

CC(C)CCC[C@@H](C)[C@H]1CCC2C3=CCn4c(=O)ccc(=O)n4C3CC[C@@]21C (stereo partly drawn)
active: DU-145 prostate -93.7% | K-562 leukemia -40% | MDA-MB-231 breast -89.2% | RXF 393 renal -76% | SF-268 CNS -91.6% | SF-295 CNS -92.3% | SF-539 CNS -99.5% | UACC-257 melanoma -79.3% | M14 melanoma -98% | HCT-15 colon -44.6% | HT29 colon -63.7% | SNB-75 CNS -100% | SNB-19 CNS -96.8% | U251 CNS -96.9% | PC-3 prostate -85.5% | SK-MEL-5 melanoma -100% | UACC-62 melanoma -97.5% | LOX IMVI melanoma -89.5% | SK-MEL-28 melanoma -93%

Clc1ccc(-c2nc(NCCc3ccccc3)nc3c(NCCc4ccccc4)cnn23)cc1
inactive: DU-145 prostate 84.5% | MALME-3M melanoma 96.8% | MDA-MB-231 breast 92.1% | RXF 393 renal 94.7% | SF-268 CNS 35.1% | SF-295 CNS 56.4% | SF-539 CNS 30.9% | UACC-257 melanoma 71.5% | M14 melanoma 70% | HCT-15 colon 72.9% | HT29 colon 41.9% | SNB-75 CNS 85.6% | SNB-19 CNS 85.6% | U251 CNS 48.4% | PC-3 prostate 51.7% | SK-MEL-5 melanoma 94.2% | UACC-62 melanoma 73.2% | LOX IMVI melanoma 60.9% | SK-MEL-28 melanoma 75.2%

CCOC(=O)c1nnn(-c2ccccc2)c1C1=CN(C)CCC1
inactive: DU-145 prostate 103% | MALME-3M melanoma 104% | MDA-MB-231 breast 112% | RXF 393 renal 120% | SF-268 CNS 92.4% | SF-295 CNS 98.2% | SF-539 CNS 95.2% | UACC-257 melanoma 99.4% | HCT-15 colon 99% | HT29 colon 99.1% | SNB-75 CNS 89.8% | SNB-19 CNS 108% | U251 CNS 102% | PC-3 prostate 96.4% | SK-MEL-5 melanoma 105% | UACC-62 melanoma 100% | LOX IMVI melanoma 97.3% | SK-MEL-28 melanoma 111%

Cc1nc(Nc2ccc(NC(=S)Nc3ccccc3)cc2)nc2nc(SCc3ccccc3)[nH]c(=O)c12
active: RXF 393 renal -24%
inactive: DU-145 prostate 104% | K-562 leukemia 72.1% | MDA-MB-231 breast 76.9% | SF-268 CNS 98.4% | SF-295 CNS 169% | SF-539 CNS 63.3% | UACC-257 melanoma 74.8% | HCT-15 colon 108% | HT29 colon 120% | SNB-75 CNS 104% | SNB-19 CNS 102% | U251 CNS 100% | PC-3 prostate 100% | SK-MEL-5 melanoma 99.7% | UACC-62 melanoma 81.7% | LOX IMVI melanoma 101% | SK-MEL-28 melanoma 115%

CCOC(=O)c1ccc(-c2ccc3cc(OC)ccc3c2)nc1C
inactive: DU-145 prostate 103% | MALME-3M melanoma 92.8% | MDA-MB-231 breast 104% | RXF 393 renal 116% | SF-268 CNS 96.4% | SF-295 CNS 100% | SF-539 CNS 98.9% | UACC-257 melanoma 107% | HCT-15 colon 99.2% | HT29 colon 80.2% | SNB-75 CNS 110% | SNB-19 CNS 99.6% | U251 CNS 104% | PC-3 prostate 100% | SK-MEL-5 melanoma 107% | UACC-62 melanoma 85.2% | LOX IMVI melanoma 105% | SK-MEL-28 melanoma 91.5%

CCOc1cccnc1/C=N/NC(N)=S
active: SF-295 CNS 5.53%
inactive: DU-145 prostate 34.4% | K-562 leukemia 31.4% | MDA-MB-231 breast 49.6% | RXF 393 renal 61.4% | SF-268 CNS 32.9% | SF-539 CNS 47.7% | UACC-257 melanoma 95.7% | M14 melanoma 42.4% | HCT-15 colon 40.2% | HT29 colon 56.7% | SNB-75 CNS 68.7% | SNB-19 CNS 69.4% | U251 CNS 36.1% | PC-3 prostate 37.3% | SK-MEL-5 melanoma 55.4% | UACC-62 melanoma 50.6% | LOX IMVI melanoma 35.9% | SK-MEL-28 melanoma 76.1%

Nc1c(-c2nc3ccc(Br)cc3c(=O)[nH]2)nnn1-c1ccccc1
inactive: DU-145 prostate 62.3% | MALME-3M melanoma 86.8% | MDA-MB-231 breast 82.2% | RXF 393 renal 103% | SF-268 CNS 60% | SF-295 CNS 68% | SF-539 CNS 90.9% | UACC-257 melanoma 95.9% | HCT-15 colon 79% | HT29 colon 58.8% | SNB-75 CNS 79.5% | SNB-19 CNS 70.6% | U251 CNS 38.6% | PC-3 prostate 73.4% | SK-MEL-5 melanoma 102% | UACC-62 melanoma 93.9% | LOX IMVI melanoma 80.4% | SK-MEL-28 melanoma 96.2%

COc1ccc(N(C)c2nc(Cl)nc3cnn(C)c23)cc1
inactive: MALME-3M melanoma 75.3% | MDA-MB-231 breast 19.2% | RXF 393 renal 44.8% | SF-268 CNS 29.1% | SF-295 CNS 17.9% | UACC-257 melanoma 38.1% | SNB-75 CNS 18.7% | SNB-19 CNS 29.7% | U251 CNS 17.8% | PC-3 prostate 16.2% | UACC-62 melanoma 32% | LOX IMVI melanoma 18.7% | SK-MEL-28 melanoma 58.2%
active: DU-145 prostate 7.13% | SF-539 CNS -9.34% | HCT-15 colon 9.08% | HT29 colon -9.42% | SK-MEL-5 melanoma -25.2%
